Screening results as filed in PubChem.
Only some compounds are listed: those with a hit (about 10% of all), similar ones and a draw of the others.
HP1b chromo inh – HTS for Inhibitors of HP1-beta Chromodomain Interactions with Methylated Histone Tails. AlphaScreen HP1-beta / biotin-H3K9me3 peptide binding. 390,000 tested, 0.56% active. AID 540317, 2011. Chromobox protein homolog 1 (Homo sapiens), P83916. Potency, µM (series often up to 114 µM), without a hit: top-dose activity change, negative = inhibition, usual class: inhibitors; also: nearly all actives have a fitted effect of over 70% in size
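HP1-beta protein (50 nM final) preincubated 30 min at room temperature with biotinylated H3(1-18)K9me3 peptide (50 nM) in PBS pH 7.4, 0.01% Tween-20, then compound added for 30 min. AlphaScreen streptavidin donor/nickel chelate acceptor beads (10 ug/mL final), 30 min dark, luminescence read.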
GLS inhibitor – qHTS for Inhibitors of Glutaminase (GLS) | Glutaminase kidney isoform, mitochondrial (Homo sapiens), O94925 | GLS enzymatic activity, qHTS titration | Potency, µM (series often up to 45.5 µM), inactives show at the highest dose activity change, negative = inhibition, most hits filed as inhibitors | 410,000 tested, 0.21% active | AID 624170, 2012; also: % is scaled to controls: 0 for no effect and ±100 for the full control effect
Target sequence (O94925 whole entry, looked up, canonical isoform): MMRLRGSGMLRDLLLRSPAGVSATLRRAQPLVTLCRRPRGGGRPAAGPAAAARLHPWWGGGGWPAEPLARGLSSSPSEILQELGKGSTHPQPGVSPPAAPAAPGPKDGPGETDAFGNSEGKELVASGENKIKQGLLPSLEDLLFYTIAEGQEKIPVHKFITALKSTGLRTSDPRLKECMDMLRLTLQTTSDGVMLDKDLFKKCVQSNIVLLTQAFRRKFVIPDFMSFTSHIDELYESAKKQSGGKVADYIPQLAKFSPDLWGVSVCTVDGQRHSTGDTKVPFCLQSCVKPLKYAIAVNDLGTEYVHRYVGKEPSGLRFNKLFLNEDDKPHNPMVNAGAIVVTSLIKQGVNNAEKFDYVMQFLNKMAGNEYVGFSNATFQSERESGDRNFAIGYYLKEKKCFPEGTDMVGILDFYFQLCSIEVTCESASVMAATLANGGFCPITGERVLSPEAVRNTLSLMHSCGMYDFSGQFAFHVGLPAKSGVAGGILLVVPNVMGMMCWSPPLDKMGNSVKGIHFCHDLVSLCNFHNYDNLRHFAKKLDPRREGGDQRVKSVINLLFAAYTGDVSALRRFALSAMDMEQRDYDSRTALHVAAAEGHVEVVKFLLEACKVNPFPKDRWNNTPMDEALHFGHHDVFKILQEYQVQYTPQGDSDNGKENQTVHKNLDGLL
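Coupled fluorescence readout: glutamate oxidase/HRP/Amplex Red detect glutamate formed by hKGA from L-glutamine (1 mM solution added). Buffer 45 mM KH2PO4 pH 8.2, 0.02% Tween-20; reads at t0 and 30 min RT.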
BAZ2B block – qHTS Assay for Inhibitors of BAZ2B; Bromodomain adjacent to zinc finger domain protein 2B (Homo sapiens), Q9UIF8; AlphaScreen BAZ2B-H3K14Ac peptide displacement; Potency, µM (top dose mostly 114 µM), inactives show at the highest dose activity change, negative = inhibition, actives largely listed as inhibitors; 360,000 tested, 4.4% active; AID 504333, 2011; also: % is scaled to controls: 0 for no effect and ±100 for the full control effect; nearly all actives have a fitted effect of over 60% in size
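Complex of BAZ2B and biotin-H3K14Ac (50 nM apiece) forms over 30 min at RT, then faces library compounds up to 110 uM for another 30 min; AlphaScreen beads added, 20 min dark incubation, luminescence read.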
JMJD2A Tudor – qHTS Assay for Inhibitors of JMJD2A-Tudor Domain. Lysine-specific demethylase 4A (Homo sapiens), O75164. Potency, µM (series often up to 114 µM), for the others: at the highest dose activity change, negative = inhibition, hits mostly inhibitors. AlphaScreen JMJD2A-Tudor / H3K4me3 peptide binding. 390,000 tested, 4.4% active; also: % is scaled to controls: 0 for no effect and ±100 for the full control effect; nearly all actives have a fitted effect of over 50% in size
G9a inh – qHTS Assay for Inhibitors of Histone Lysine Methyltransferase G9a | G9a H3K9 monomethylation, AlphaScreen, 2 h | Potency, µM (series often up to 102 µM), for the others: at the highest dose activity, negative = inhibition, most hits filed as inhibitors | 350,000 tested, 8.8% active; also: % is scaled to controls: 0 for no effect and ±100 for the full control effect; nearly all actives have a fitted effect of over 75% in size
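Methyltransferase reactions run at room temperature for 2 h (20 nM enzyme, 500 nM biotin-H3K9 peptide, 20 uM SAM) after a 15 min compound preincubation; product detected by AlphaScreen beads and anti-H3K9me1 antibody.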
Starred values were filed as active, the others as inactive; ? = inconclusive; . = not tested or not shown; [ ] = another dose, or the depositor's remark. Calls follow the shape of the dose curve; as a rule, active = well fitted curve in the direction sought with a large enough effect; inconclusive = small, poorly fitted or top-dose-only effect, or another doubt; inactive = no such curve, though single readings can be large; an effect the other way counts as inactive or inconclusive. Potency is read from the fitted curve at half-maximal effect.

SMILES | HP1b chromo inh | GLS inhibitor | BAZ2B block | JMJD2A Tudor | G9a inh
Cn1c(SCc2nc3ccccc3s2)nnc1-c1cccs1 | 3% | 2% | 4% | -33% | 45µM*
O=S(=O)(c1cccc(-c2csc(-c3cccnc3)n2)c1)N1CCOCC1 | 7% | 0% | -22% | -18% | 71µM*
COc1ccc(-c2csc(Nc3cccc(C)n3)n2)cc1 | -3% | -15% | -8% | -32% | -14%
Cc1ccc(NC(=O)C(=O)C2C(=O)Nc3ccccc32)cc1 (stereo unspecified) | 38% | -1% | 3% | -13% | ?
Cc1ccc(C)c(N2CCN(CCCNC(=O)c3ccc4nc(N5CCCCC5)sc4c3)CC2)c1 | -11% | 2% | ? | ? | ?
CCN(Cc1ccccc1)C(=O)C1CCN(Cc2ccc(SC)cc2)CC1 | ? | 5% | -22% | 20µM* | 0%
Cc1nc2c(C(=O)NCc3ccccc3)cnn2c(C)c1Cc1ccc(F)cc1 | 0% | 13µM* | 14% | ? | -2%[59 µM]
C=CCn1c(SCC(=O)Nc2ccc3c(c2)OCCO3)nnc1-c1ccccn1 | 11% | 3% | ? | 89µM* | -2%
N#Cc1ccc(-c2ccco2)nc1SCc1ccccc1 | 42% | 4% | 18% | 84% | 28µM*
COCc1cc(=O)[nH]c(/N=C(\N)Nc2cccc(Cl)c2)n1 | 29% | 0% | -28% | -6%[11.4 µM] | 18µM*
CN(C(=O)CO)c1c(I)c(C(=O)NCC(O)CO)c(I)c(C(=O)NCC(O)CO)c1I (stereo unspecified) | . | -6% | . | . | .
COc1cccc(CN2CCN(S(=O)(=O)c3ccccc3)CC2)c1OC | ? | 7% | . | 28µM* | .
Cc1[nH]c2ccccc2c1C(=O)CSc1nc2cc(S(=O)(=O)N3CCCCC3)ccc2o1 | 29% | -1% | -5% | -14%[57.1 µM] | -26%
O=c1[nH]c(=S)[nH]nc1Cc1ccccc1 | 28% | -5% | -7% | ? | 40µM*
CC(C)OCCCN(CC(O)c1ccccc1)CC(O)c1ccccc1 (stereo unspecified) | ? | 18% | ? | 5.6µM* | 7.9µM*
C1=C(c2ccccc2)CCN(c2nc3ccccc3n3cnnc23)C1 | -1% | 0% | 6% | -34% | 22µM*
COc1cccc(NC(=O)CC(C)S(=O)(=O)c2ccc3c(c2)NC(=O)CO3)c1 (stereo unspecified) | 29% | 1% | -2% | -17% | -6%[59 µM]
CCOC(=O)/C(C#N)=C1\CCCN1CC(N)=S | -25% | -13% | -23% | -18% | 18µM*
N#Cc1c2n(c(=S)n(-c3ccccn3)c1=O)CCCCC2 | 23% | 0% | 5% | -13% | 22µM*
COc1ccc(N2CCn3c2nc2c3c(=O)n(CCc3ccccc3)c(=O)n2C)c(OC)c1 | . | . | -1% | . | ?
COc1ccc(-c2nc3c(C#N)c[nH]n3c2NC2CCCC2)cc1 | 28% | 13µM* | 1% | 1% | ?
O=S(=O)(Nc1ccc(N2CCOCC2)cc1)c1cc(Cl)ccc1Cl | -6% | 7% | -31% | ? | 45µM*
CCC(CO)Nc1ncnc2c1cnn2-c1ccc(C)cc1 (stereo unspecified) | 3% | 2% | 10% | -15% | 13%[59 µM]
CS(=O)(=O)c1ccc2nc(NC(=O)Nc3ccc(Cl)cc3)sc2c1 | 25% | -1% | -29% | -15% | ?
CC(C)C[C@H](N)c1cn([C@@H](Cc2cc3ccccc3[nH]2)C(=O)N2CCNCC2)nn1 | 13% | 11% | -22% | ? | ?
CCc1ccc(-c2nc3cc(NC(=O)c4ccc(F)cc4)ccc3o2)cc1 | 41% | -3% | 4% | -11% | 5%[59 µM]
